# In ChEMBL document CHEMBL3988442, “University of Dundee, Small-Polar-MMV Screening Library” (2021):
# The campaign covered roughly 66,000 compounds. About 960 (1.5%) showed an effect of 50% or more. Many of the other results were omitted from the sample, so strong results are more common in it than they were.
# Tested on: Trypanosoma brucei
# Assay: Trypanosoma brucei 72 hour study
# Format: functional, organism-based
# Set-up: scale not given: in the data most compounds retested in dose-response had high values
structure (smiles),measurement,setting,value
O=C(O)C(F)(F)F.O=C(O)C(F)(F)F.O=C(O)C(F)(F)F.c1ccc(CN2CCc3nnc(COc4ccccn4)n3CC2)nc1,Percent Effect,"30 µM, 30.03 µM",1.272%
Cc1ccc(CN2CCn3c(C(=O)N(C)C)cnc3C2)s1.O=C(O)C(F)(F)F,Percent Effect,"30 µM, 30.03 µM",-2.366%
CCCn1c(C)c(CC(=O)N[C@H](C)C(=O)OC)c2c1CC(C)(C)CC2=O,Percent Effect,"30 µM, 30.03 µM",85.29%
CCCn1c(C)c(CC(=O)NC(C)CO)c2c1CC(C)(C)CC2=O (stereo unspecified),Percent Effect,"30 µM, 30.03 µM",-12.97%
CCCn1c(C)c(CC(=O)NC)c2c1CC(C)(C)CC2=O,Percent Effect,"30 µM, 30.03 µM",24.04%
Cc1cc(N2CCOCC(Cc3ccc4[nH]ccc4c3)C2)ncn1 (stereo unspecified),Percent Effect,"30.3 µM, […]",12.74%
Nc1cc(N2CCOCC(Cc3ccc4[nH]ccc4c3)C2)ncn1 (stereo unspecified),Percent Effect,"30.3 µM, […]",67.68%
c1cc(N2CCOCC(Cc3ccc4[nH]ccc4c3)C2)ncn1 (stereo unspecified),Percent Effect,"30.3 µM, […]",-4.218%
O=C(CC1CC2(CCN(CC3CC3)CC2)Oc2ccccc21)NC1CC1.O=C(O)C(F)(F)F (stereo unspecified),Percent Effect,"30.3 µM, […]",11.6%
CCC[C@H]1CN(S(=O)(=O)N(C)Cc2ccccc2)C[C@@H]1N,Percent Effect,"30 µM, 30.03 µM",8.364%
CCOCc1ccccc1NC(=O)NC1CCN(C2CCCC2)C1 (stereo unspecified),Percent Effect,"30.3 µM, […]",99.06%
CCOCc1ccccc1NC(=O)NC1CCN(CC(F)(F)F)C1 (stereo unspecified),Percent Effect,"30.3 µM, […]",8.993%
CCOCc1ccccc1NC(=O)NC1CCN(c2ccccc2)C1 (stereo unspecified),Percent Effect,"30.3 µM, […]",12.17%
CN1CCCC(c2ccnc(C(=O)NCC3CC3)c2)C1 (stereo unspecified),Percent Effect,"30.3 µM, […]",-15.86%
Cn1cc(CN2CCCC3(CCCCN3S(C)(=O)=O)C2)cn1.O=C(O)C(F)(F)F (stereo unspecified),Percent Effect,"30 µM, 30.03 µM",-25.71%
COCC(=O)N1Cc2c(-c3cccc(C)c3)nc(N)nc2C1C (stereo unspecified),Percent Effect,"30.3 µM, […]",-11.02%
Cc1cccc(-c2nc(N)nc3c2CN(C(=O)c2ccncn2)C3C)c1 (stereo unspecified),Percent Effect,"30.3 µM, […]",-0.8654%
Cc1cccc(-c2nc(N)nc3c2CN(C(=O)c2cc(C)n[nH]2)C3C)c1 (stereo unspecified),Percent Effect,"30.3 µM, […]",90.24%
c1csc(CCNc2nc(-c3ccncc3)nc3c2CCNCC3)c1,Percent Effect,"30.3 µM, […]",104%
COCCNc1nc2c(c(NCCc3cccs3)n1)CCNCC2,Percent Effect,"30 µM, 30.03 µM",-24.48%
Cc1ccc(CCNc2nc(-c3ccncc3)nc3c2CCNCC3)o1,Percent Effect,"30.3 µM, […]",-212%
O=C(C1CCC1)N1CCO[C@H]2[C@H](OCCCn3cccn3)CC[C@@H]21.O=C(O)C(F)(F)F,Percent Effect,"30.3 µM, […]",-14.88%
CCc1nc(C)sc1CN1CCc2[nH]nc(-c3ccc(F)c(F)c3)c2C1,Percent Effect,"30.3 µM, […]",9.305%
CC(C)c1nnsc1CN1CCc2[nH]nc(-c3ccc(F)c(F)c3)c2C1,Percent Effect,"30.3 µM, […]",8.442%
CC(C)c1nnsc1CN1CCc2[nH]nc(-c3ccc(Cl)cc3)c2C1,Percent Effect,"30.3 µM, […]",100.2%
Cn1nc(N2CCCC(C(=O)Nc3nc4ccccc4s3)C2)ccc1=O (stereo unspecified),Percent Effect,"30 µM, 30.03 µM",-10.15%
Cc1nc(COC[C@@H]2CCC[C@@]23CN(C)CCO3)cs1.O=C(O)C(F)(F)F,Percent Effect,"30 µM, 30.03 µM",42.28%
CCc1nnsc1C(=O)NC1CCN(CCOc2ccc(Br)cc2)CC1,Percent Effect,"30.3 µM, […]",50.82%
Cc1nc(C(=O)NC2CCN(CCOc3ccc(Br)cc3)CC2)cs1,Percent Effect,"30.3 µM, […]",34.31%
Cc1ncc(C(=O)NC2CCN(CCOc3ccc(Br)cc3)CC2)s1,Percent Effect,"30.3 µM, […]",9.7%
CN(C)CC1CN(C(=O)Cc2ccccc2)Cc2nccn2C1.O=C(O)C(F)(F)F (stereo unspecified),Percent Effect,"30 µM, 30.03 µM",-30.18%
CC(=O)N1CCC2(CCN(C(=O)c3ccc(Cl)c(C(F)(F)F)c3)C2)C1 (stereo unspecified),Percent Effect,"30 µM, 30.03 µM",28.83%
NC(=O)C1CCN(Cc2cccc(NC(=O)c3ccsc3)c2)CC1,Percent Effect,"30 µM, 30.03 µM",50.19%
NC(=O)C1CCCN1Cc1cccc(NC(=O)c2cc(Cl)cc(Cl)c2)c1 (stereo unspecified),Percent Effect,"30 µM, 30.03 µM",26.87%
NC(=O)C1CCCN1Cc1cccc(NC(=O)c2ccsc2)c1 (stereo unspecified),Percent Effect,"30 µM, 30.03 µM",12.83%
O=C(c1cc(C2CCCCN2CCO)n[nH]1)N1CCOCC1.O=CO (stereo unspecified),Percent Effect,"30.3 µM, […]",-18.9%
CC(C)c1cc(C(=O)N2CCc3nc(C4CCCN4)ncc3C2)cs1.Cl (stereo unspecified),Percent Effect,"30.3 µM, […]",-27.95%
CCN(CC)Cc1ccc(C(=O)N2CCCC2c2cnn(C)c2)o1 (stereo unspecified),Percent Effect,10 µM,2.271%
CCOc1ccccc1NC(=O)CN(C)Cc1ccccc1Cl,Percent Effect,"30 µM, 30.03 µM",104.4%
CCOc1cccc(CNc2ccccc2Cl)c1O,Percent Effect,"30 µM, 30.03 µM",-19.48%
CCOC(=O)c1ccccc1NC(=O)CN(C)Cc1ccccc1Cl.O=C(O)C(=O)O,Percent Effect,"30 µM, 30.03 µM",103.8%
CCOc1ccccc1NC(=O)NCc1ccoc1,Percent Effect,"30 µM, 30.03 µM",-38.02%
CN(CC(=O)Nc1ccccc1C(=O)NC1CC1)Cc1ccccc1Cl,Percent Effect,"30 µM, 30.03 µM",-3.79%
CNC(=O)CN(C)Cc1ccc(F)cc1Cl,Percent Effect,"30 µM, 30.03 µM",-10.17%
O=C(NCCc1cccs1)[C@H]1CO[C@H]2CCN(CC3CC3)C[C@H]2C1.O=C(O)C(F)(F)F,Percent Effect,"30.3 µM, […]",-52.96%
CN(CC(=O)c1ccc2[nH]c(=O)[nH]c2c1)Cc1ccc2c(c1)OCO2,Percent Effect,"30.3 µM, […]",2.207%
CCOCC(O)CN1CCN(C(=O)c2ccc(N(C)C)nn2)CC1 (stereo unspecified),Percent Effect,"30.3 µM, […]",-26.53%
same,Percent Effect,"10 mM, 10 mM as filed; unlikely as a test dose",-123.6%
Cc1noc(NC(=O)c2cccc(Br)c2)n1,Percent Effect,"30.3 µM, […]",69.68%
COc1cc(C(=O)Nc2nc(C)no2)cc(OC)c1Br,Percent Effect,10 µM,-27.84%
COc1cc(C(=O)Nc2nc(C)no2)ccc1C,Percent Effect,"30 µM, 30.03 µM",38.15%
Cc1noc(NC(=O)c2ccc(C)c(F)c2)n1,Percent Effect,"30 µM, 30.03 µM",65.47%
COc1cc(C(=O)Nc2nc(C)no2)ccc1OC(F)F,Percent Effect,10 µM,-60.85%
Cc1noc(NC(=O)c2ccc(C#N)cc2)n1,Percent Effect,"30.3 µM, […]",-1.812%
Cc1noc(NC(=O)c2ccc(OC(F)(F)F)cc2)n1,Percent Effect,"30 µM, 30.03 µM",107.1%
Cc1ccc(C(=O)Nc2nc(C)no2)cc1,Percent Effect,"30.3 µM, […]",24.35%
Cc1noc(NC(=O)c2ccc(F)cc2)n1,Percent Effect,"30.3 µM, […]",23.19%
Cc1noc(NC(=O)c2ccc(Br)cc2)n1,Percent Effect,"30 µM, 30.03 µM",95.54%
Cc1noc(NC(=O)c2ccccc2)n1,Percent Effect,"30.3 µM, […]",22.26%
Cc1noc(NC(=O)CCNC(=O)c2ccc(Br)cc2)n1,Percent Effect,"30.3 µM, […]",-27.06%
CN1CCc2c(C#N)c(NCCCN3CCOCC3)n3cnnc3c2C1.Cl.Cl,Percent Effect,"30 µM, 30.03 µM",29.08%
CCOc1ccccc1CN1CCc2nc3ccsc3c(=O)n2CC1.Cl,Percent Effect,"30.3 µM, […]",-5.491%
CCOC1COC2(CCN(Cc3ccc(C)c(C)c3)CC2)C1.O=C(O)C(F)(F)F (stereo unspecified),Percent Effect,"30.3 µM, […]",17.79%
COc1ccc(NS(=O)(=O)c2cnc(NC(C)=O)s2)cc1,Percent Effect,"30.3 µM, […]",-9.359%
CN(Cc1cccnc1)[C@@H]1CN(Cc2cnn(C)c2)[C@@H]2CCCO[C@H]12.O=C(O)C(F)(F)F.O=C(O)C(F)(F)F.O=C(O)C(F)(F)F.O=C(O)C(F)(F)F,Percent Effect,"30.3 µM, […]",-6.057%
O=C(NCc1cccnc1)C1=NN(c2ccccc2)C(=O)CN1,Percent Effect,"30 µM, 30.03 µM",71.31%
O=C(Nc1cccnc1)C1=NN(c2ccccc2)C(=O)CN1,Percent Effect,10 µM,-65.06%
N#Cc1ccc(CNC(=O)C2=NN(c3ccccc3)C(=O)CN2)cc1,Percent Effect,"30 µM, 30.03 µM",-22.79%
CC(C)(C)CN1CCN(CC2CC2)C(CCO)C1 (stereo unspecified),Percent Effect,"30 µM, 30.03 µM",-40.11%
O=C(Nc1ccccn1)C1(n2cnnn2)CCCCC1,Percent Effect,"30 µM, 30.03 µM",-28.83%
O=C(O)C(F)(F)F.O=C1N(Cc2ccncc2)CCC12CCCN(c1ncc(F)cn1)C2 (stereo unspecified),Percent Effect,"30.3 µM, […]",-38.62%
CC(C)(C)c1cnc(CN2CCC(CN3CCOCC3)CC2)o1,Percent Effect,"30.3 µM, […]",1.879%
Cc1cc(O)c(OCC(=O)/N=c2\[nH]c(C)cs2)cn1,Percent Effect,"30 µM, 30.03 µM",-14.8%
CNC(=O)c1ccc(C2CCCN(C(=O)c3sc(C)nc3C)C2)nc1 (stereo unspecified),Percent Effect,"30.3 µM, […]",-1.908%
COC(=O)c1ccc2c(-c3ccnc(N[C@@H](C)CO)n3)c[nH]c2c1,Percent Effect,"30.3 µM, […]",47.11%
COCCN1CC[C@H](OC)[C@@H]1Cc1ccccc1.O=C(O)C(F)(F)F,Percent Effect,"30 µM, 30.03 µM",-24.73%
COc1cc(N2CCC3(CCN(Cc4cccnc4)C3=O)C2)ncn1 (stereo unspecified),Percent Effect,"30.3 µM, […]",-84.3%
Nc1ncc(-c2ccc(F)cc2)c(C2CCCNC2)n1 (stereo unspecified),Percent Effect,"30.3 µM, […]",1.475%
CCOc1cc2c(cc1CNC(Cc1cccs1)c1nccs1)OCO2.Cl (stereo unspecified),Percent Effect,"30.3 µM, […]",-21.18%
CCn1cnnc1CN(C)Cc1nc(-c2cc(OC)ccc2F)oc1C,Percent Effect,"30 µM, 30.03 µM",-24.61%
Cc1cncc(C(=O)N2C[C@H]3CCC[C@@]3(COc3ccccn3)C2)c1.O=C(O)C(F)(F)F.O=C(O)C(F)(F)F,Percent Effect,"30 µM, 30.03 µM",53.76%
Cc1cc(NC(C)c2n[nH]c(C)n2)n2nc(C)c(C)c2n1 (stereo unspecified),Percent Effect,"30 µM, 30.03 µM",-65.68%
Cc1cc(=O)[nH]c(-n2nc(C3CC3)cc2N)n1,Percent Effect,"30 µM, 30.03 µM",-21.61%
NC(=O)NC(=O)CCN(Cc1ccccc1)CC1CCOCC1,Percent Effect,"30 µM, 30.03 µM",-38.3%
Cc1nnc(N2CC[C@@H](OCC3CC3)[C@@H](Cc3ccccc3)C2)s1.O=C(O)C(F)(F)F,Percent Effect,"30.3 µM, […]",100.5%
CSc1ccc(-c2nc(CN3C[C@@H](C)NC[C@@H]3C)c(C)o2)cc1,Percent Effect,"30.3 µM, […]",65.6%
CC(C)(C)OC(=O)NCCc1csc(N2CCCC2)n1,Percent Effect,"30 µM, 30.03 µM",63.65%
CN(C[C@@H]1CCC[C@@H]2CN(c3ncccn3)C[C@@H]21)C1CC1.O=C(O)C(F)(F)F,Percent Effect,"30.3 µM, […]",-3.838%
CCOCC(=O)N1C[C@@H]2COC[C@]2(c2nc(C)no2)C1,Percent Effect,"30.3 µM, […]",-76.29%
Cc1cc(C(F)(F)F)nc(CCNC(C)Cn2ccnc2)n1 (stereo unspecified),Percent Effect,"30 µM, 30.03 µM",-48.3%
COC(=O)CCc1c(C)nc2cc(O)nn2c1C,Percent Effect,"30 µM, 30.03 µM",37.13%
Cc1cc(NC(=O)N2CCOC(C(N)=O)C2)ccc1Br (stereo unspecified),Percent Effect,"30 µM, 30.03 µM",-3.776%
CCC(O)CN1CCN(C(=O)c2cnn(-c3ccccc3F)c2)CC1 (stereo unspecified),Percent Effect,"30 µM, 30.03 µM",22.96%
Cc1nc(NC(=O)C2CCCN(C(N)=O)C2)sc1-c1ccccc1 (stereo unspecified),Percent Effect,"30 µM, 30.03 µM",57.12%
CC(C)c1ncc(CN2CCC(CO)C2)cn1.O=C(O)CC(O)(CC(=O)O)C(=O)O (stereo unspecified),Percent Effect,"30.3 µM, […]",-24.24%
O=C(NCc1cccnc1)N1CCC2(CC(=O)N(c3ccsc3)C2)C1.O=C(O)C(F)(F)F (stereo unspecified),Percent Effect,"30.3 µM, […]",-73.27%
